The full ranking holds about 4,100 sequences; the median of “RBNS R-value (6-mer enrichment in protein-bound RNA vs input library)” is about 0.99, and the highest 2% start at about 1.4. Only a selection was taken, and the highest values are over-represented in it overall.
Tested on: PfIESI-1 RRM domain (Plasmodium falciparum ortholog aa 875-1232, GST fusion)
Assay: RBNS R-value (6-mer enrichment in protein-bound RNA vs input library) (ratio); higher = stronger binding preference; the methods of the paper give 50 / 100 / 500 nM protein instead
Procedure, shortened: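 A random 40-mer in vitro transcribed RNA library was incubated at room temperature with purified GST-tagged RNA-recognition-motif regions of orthologues from three Plasmodium species, expressed in E. coli. After capture on glutathione magnetic agarose beads and three washes, bound RNA and input were reverse transcribed and sequenced on a MiSeq. The R-value reports each motif's enrichment in bound RNA over input via the Burge lab pipeline. Motifs were 6-mers from one replicate.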

Sequence	RBNS R-value (protein concentration: 250 nM)	RBNS R-value (protein concentration: 500 nM)	RBNS R-value (protein concentration: 1000 nM)
UGUGAU	1.55	1.73	1.39
CUCCUU	0.894	0.809	0.869
GAUCGU	0.85	0.817	0.886
GCCCGG	1.38	1.2	1.31
UACCCA	1.07	1.01	1.01
GAAUAC	0.992	1.04	0.993
CUUUGA	1.35	1.41	1.26
UGACAA	1.07	1.14	1.08
AAUUGU	0.865	0.926	0.948
CCCCGA	1.37	1.23	1.31
GGGACU	1	0.984	1.02
CACGUU	0.886	0.866	0.874
UCUCGA	1.01	1	1.04
GAUUUA	1.33	1.46	1.22
CAAAUC	0.911	0.973	0.983
GCGCGA	1.1	1.12	1.11
GCCAUA	0.918	0.859	0.881
AAUGGG	1.03	1.06	1.03
AACCCG	1.38	1.25	1.29

Sequence	RBNS R-value (protein concentration: 250 nM)	RBNS R-value (protein concentration: 500 nM)	RBNS R-value (protein concentration: 1000 nM)
GACUAA	0.913	0.983	0.945
CGUGAG	0.982	0.993	1.05
GCACGG	1.02	0.986	1.05
CCCGAG	1.66	1.29	1.45
CCUCCC	1.06	0.981	1.04
CCUUGA	1.46	1.37	1.32
UAUUGA	1.07	1.14	0.985
ACCCCG	1.29	1.16	1.25
CGAGAG	1.29	1.22	1.27
GAGAAG	1.33	1.36	1.29
GUUGAG	0.972	0.963	1
CAUUUU	0.932	0.925	0.962
CACCUA	1.09	1.01	1.01
CAUGGC	1.03	0.999	1.03
CAUGUU	0.853	0.856	0.878
UGAUCA	1.2	1.26	1.17
ACUGAG	1.08	1.13	1.11
GUCUUA	0.784	0.786	0.826
